Compound in this assay: Nc1ncnc2c1ncn2[C@@H]1O[C@H](COP(=O)(O)OP(=O)(O)NP(=O)(O)O)[C@@H](O)[C@H]1O [adenylyl imidodiphosphate]
Kind of assay: NP40-soluble protein abundance relative to vehicle (solubility fold change) (ratio); higher = more soluble protein in presence of AMP-PNP. The gist of the method:
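Crude Jurkat lysate, prepared by Dounce homogenisation, was exposed to eight concentrations from 0.1 to 10 mM for 10 min at room temperature and then 3 min at 37 °C. Solubilisation used 0.8% NP40 with benzonase for 60 min at 4 °C, followed by ultracentrifugation and TMT labelling of the supernatant for LC-MS/MS. After vsn normalisation of intensities, each value is the fold change against the detergent-processed vehicle within each replicate, across three independent experiments.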

± gives the standard deviation of the averaged measurements. Of roughly 6,200 targets only a part is listed; those with the largest changes were picked by preference.

UniProt P10746, sequence (P10746 whole entry): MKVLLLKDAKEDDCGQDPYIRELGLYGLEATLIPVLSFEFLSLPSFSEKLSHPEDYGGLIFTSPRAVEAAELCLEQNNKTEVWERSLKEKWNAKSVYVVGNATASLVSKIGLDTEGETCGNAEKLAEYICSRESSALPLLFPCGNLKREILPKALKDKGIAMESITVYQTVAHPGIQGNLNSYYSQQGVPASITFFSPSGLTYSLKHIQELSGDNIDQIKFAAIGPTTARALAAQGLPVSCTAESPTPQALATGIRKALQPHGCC
UniProt P49005, sequence (P49005 whole entry, one chain of several): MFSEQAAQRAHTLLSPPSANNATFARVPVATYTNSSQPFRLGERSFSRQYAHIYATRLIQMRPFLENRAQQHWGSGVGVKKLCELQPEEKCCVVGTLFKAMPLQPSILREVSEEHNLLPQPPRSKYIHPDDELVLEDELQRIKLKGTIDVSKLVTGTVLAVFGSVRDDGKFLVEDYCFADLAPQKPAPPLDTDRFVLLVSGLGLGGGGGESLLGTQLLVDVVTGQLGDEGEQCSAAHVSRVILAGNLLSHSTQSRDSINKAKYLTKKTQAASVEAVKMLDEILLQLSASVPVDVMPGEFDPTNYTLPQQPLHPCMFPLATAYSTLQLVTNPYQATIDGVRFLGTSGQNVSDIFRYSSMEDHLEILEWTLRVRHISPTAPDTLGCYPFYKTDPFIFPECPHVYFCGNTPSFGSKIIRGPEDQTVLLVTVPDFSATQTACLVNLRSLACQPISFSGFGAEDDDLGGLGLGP
UniProt P18859, sequence (P18859 whole entry, one chain of several): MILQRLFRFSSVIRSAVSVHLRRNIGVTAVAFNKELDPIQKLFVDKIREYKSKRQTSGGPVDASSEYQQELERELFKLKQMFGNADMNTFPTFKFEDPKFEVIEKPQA
UniProt O95630, sequence (O95630 whole entry): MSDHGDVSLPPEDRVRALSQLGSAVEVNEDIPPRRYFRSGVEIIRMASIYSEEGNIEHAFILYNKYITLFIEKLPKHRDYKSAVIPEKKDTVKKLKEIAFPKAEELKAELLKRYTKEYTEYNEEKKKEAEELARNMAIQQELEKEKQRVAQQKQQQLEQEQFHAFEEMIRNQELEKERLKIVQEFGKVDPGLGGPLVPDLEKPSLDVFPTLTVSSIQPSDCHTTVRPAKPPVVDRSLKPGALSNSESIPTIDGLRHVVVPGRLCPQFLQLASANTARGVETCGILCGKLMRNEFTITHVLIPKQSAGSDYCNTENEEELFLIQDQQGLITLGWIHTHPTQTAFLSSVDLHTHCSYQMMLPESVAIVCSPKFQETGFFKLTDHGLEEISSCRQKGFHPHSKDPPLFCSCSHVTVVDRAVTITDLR
UniProt P56282, sequence (P56282 whole entry): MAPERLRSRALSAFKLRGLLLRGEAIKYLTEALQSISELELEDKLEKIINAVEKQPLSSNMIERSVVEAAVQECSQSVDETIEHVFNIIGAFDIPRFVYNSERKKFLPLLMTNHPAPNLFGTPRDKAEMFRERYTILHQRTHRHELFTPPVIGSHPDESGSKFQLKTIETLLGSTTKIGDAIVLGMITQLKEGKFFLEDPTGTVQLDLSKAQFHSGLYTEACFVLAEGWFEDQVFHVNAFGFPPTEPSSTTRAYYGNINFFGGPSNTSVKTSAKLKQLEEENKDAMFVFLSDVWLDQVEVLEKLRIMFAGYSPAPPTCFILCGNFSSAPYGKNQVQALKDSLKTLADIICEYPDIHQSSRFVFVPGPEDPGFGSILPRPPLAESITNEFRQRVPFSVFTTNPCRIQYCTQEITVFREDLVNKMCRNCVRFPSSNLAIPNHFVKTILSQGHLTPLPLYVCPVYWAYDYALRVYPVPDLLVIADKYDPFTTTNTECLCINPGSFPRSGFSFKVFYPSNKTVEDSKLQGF
UniProt P31751, sequence (P31751 whole entry): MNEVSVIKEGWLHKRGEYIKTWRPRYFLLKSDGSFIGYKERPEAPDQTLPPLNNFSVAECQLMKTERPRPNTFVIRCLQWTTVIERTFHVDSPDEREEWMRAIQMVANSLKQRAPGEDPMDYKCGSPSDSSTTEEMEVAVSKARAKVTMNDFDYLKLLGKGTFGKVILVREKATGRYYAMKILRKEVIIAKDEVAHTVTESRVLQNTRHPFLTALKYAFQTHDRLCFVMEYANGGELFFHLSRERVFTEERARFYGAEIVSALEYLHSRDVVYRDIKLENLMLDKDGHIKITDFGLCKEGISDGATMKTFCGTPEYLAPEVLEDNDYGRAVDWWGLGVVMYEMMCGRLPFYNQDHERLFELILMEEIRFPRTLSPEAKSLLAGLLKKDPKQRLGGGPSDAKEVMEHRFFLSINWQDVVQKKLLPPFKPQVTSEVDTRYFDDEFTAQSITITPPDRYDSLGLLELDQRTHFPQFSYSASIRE
UniProt P37268, sequence (P37268 whole entry): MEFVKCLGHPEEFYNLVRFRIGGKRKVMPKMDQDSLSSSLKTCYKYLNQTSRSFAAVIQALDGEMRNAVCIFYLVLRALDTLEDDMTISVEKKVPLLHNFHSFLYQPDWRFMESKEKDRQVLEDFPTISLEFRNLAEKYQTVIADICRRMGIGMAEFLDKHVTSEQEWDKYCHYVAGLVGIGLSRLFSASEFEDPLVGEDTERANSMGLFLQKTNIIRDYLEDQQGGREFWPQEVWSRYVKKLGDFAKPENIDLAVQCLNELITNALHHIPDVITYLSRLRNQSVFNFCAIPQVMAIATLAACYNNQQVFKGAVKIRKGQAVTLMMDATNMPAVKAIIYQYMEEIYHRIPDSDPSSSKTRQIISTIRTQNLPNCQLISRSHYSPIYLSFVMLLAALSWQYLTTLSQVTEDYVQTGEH
UniProt P14649, sequence (P14649 whole entry): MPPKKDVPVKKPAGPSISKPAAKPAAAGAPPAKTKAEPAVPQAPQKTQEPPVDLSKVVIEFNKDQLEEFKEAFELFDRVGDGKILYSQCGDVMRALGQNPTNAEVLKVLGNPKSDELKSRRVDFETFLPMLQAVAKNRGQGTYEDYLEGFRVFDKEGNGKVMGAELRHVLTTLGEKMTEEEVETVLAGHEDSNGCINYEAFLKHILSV
UniProt O75694, sequence (O75694 whole entry): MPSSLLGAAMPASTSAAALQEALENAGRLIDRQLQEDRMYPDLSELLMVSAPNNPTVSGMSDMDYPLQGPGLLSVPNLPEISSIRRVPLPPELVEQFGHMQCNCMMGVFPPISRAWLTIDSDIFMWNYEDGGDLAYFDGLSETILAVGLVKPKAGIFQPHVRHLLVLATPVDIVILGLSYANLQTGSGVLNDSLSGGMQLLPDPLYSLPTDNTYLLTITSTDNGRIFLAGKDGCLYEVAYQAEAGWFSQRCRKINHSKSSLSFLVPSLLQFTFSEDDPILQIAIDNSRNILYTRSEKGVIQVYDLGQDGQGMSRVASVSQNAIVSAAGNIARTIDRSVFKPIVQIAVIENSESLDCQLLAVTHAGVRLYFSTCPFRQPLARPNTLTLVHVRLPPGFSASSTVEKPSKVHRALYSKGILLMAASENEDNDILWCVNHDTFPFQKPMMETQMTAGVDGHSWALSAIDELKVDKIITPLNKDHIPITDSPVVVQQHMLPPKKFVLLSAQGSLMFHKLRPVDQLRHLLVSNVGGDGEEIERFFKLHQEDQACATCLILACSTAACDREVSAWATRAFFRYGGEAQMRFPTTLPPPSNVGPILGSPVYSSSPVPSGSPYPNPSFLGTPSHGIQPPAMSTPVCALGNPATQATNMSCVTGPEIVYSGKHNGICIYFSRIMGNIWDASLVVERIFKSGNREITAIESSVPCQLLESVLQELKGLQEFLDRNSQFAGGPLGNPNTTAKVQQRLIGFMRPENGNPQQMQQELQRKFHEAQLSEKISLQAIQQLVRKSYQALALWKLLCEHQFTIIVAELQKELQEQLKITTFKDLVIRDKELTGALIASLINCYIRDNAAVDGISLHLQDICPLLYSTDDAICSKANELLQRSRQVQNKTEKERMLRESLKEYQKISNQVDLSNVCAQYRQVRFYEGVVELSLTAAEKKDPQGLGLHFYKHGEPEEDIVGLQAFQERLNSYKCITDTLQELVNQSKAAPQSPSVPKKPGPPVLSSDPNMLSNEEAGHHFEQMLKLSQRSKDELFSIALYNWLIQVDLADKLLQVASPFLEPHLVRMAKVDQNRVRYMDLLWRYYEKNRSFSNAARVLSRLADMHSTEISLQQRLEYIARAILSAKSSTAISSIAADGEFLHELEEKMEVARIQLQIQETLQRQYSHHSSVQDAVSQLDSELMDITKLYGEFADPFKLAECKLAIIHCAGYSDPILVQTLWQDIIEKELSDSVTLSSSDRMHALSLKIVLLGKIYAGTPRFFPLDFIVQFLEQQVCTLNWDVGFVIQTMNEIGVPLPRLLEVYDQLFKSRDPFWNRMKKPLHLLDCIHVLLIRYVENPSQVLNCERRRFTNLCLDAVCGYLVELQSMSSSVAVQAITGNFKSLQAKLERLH
UniProt P22087, sequence (P22087 whole entry): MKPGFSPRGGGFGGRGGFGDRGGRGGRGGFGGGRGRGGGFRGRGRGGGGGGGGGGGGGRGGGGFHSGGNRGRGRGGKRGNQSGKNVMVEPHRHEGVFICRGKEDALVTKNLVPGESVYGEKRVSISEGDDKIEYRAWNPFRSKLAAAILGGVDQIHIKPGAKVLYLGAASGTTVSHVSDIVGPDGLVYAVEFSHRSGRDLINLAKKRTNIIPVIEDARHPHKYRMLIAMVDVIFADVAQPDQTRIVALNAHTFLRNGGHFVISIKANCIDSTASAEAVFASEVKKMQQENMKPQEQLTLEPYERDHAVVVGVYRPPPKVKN

Turning to STAMBP (UniProt O95630), the NP40-soluble protein abundance is, setting by setting: (concentration: 1mM) 1.02 ± 0.02; (concentration: 2mM) 0.993 ± 0.012; (concentration: 4mM) 0.995 ± 0.03; (concentration: 6mM) 0.984 ± 0.018; (concentration: 8mM) 0.964 ± 0.033; (concentration: 10mM) 0.948 ± 0.06.

Turning to NUP155 (UniProt O75694), the NP40-soluble protein abundance (concentration: 1mM) came to 0.983 ± 0.046; the NP40-soluble protein abundance (concentration: 2mM) is 0.919 ± 0.062; the NP40-soluble protein abundance (concentration: 4mM) is 1 ± 0.025; the NP40-soluble protein abundance (concentration: 6mM) is 0.98 ± 0.039; the NP40-soluble protein abundance (concentration: 8mM) worked out at 1.01 ± 0.035; the NP40-soluble protein abundance (concentration: 10mM) stood at 1 ± 0.023.

Regarding AKT2 (UniProt P31751), the NP40-soluble protein abundance (concentration: 1mM) came out at 0.974 ± 0.025; the NP40-soluble protein abundance (concentration: 2mM) stood at 0.95 ± 0.043; the NP40-soluble protein abundance (concentration: 4mM) amounted to 0.969 ± 0.034; the NP40-soluble protein abundance (concentration: 6mM) was found to be 0.947 ± 0.031; the NP40-soluble protein abundance (concentration: 8mM) amounted to 0.969 ± 0.017; the NP40-soluble protein abundance (concentration: 10mM) was 0.96 ± 0.044.

Consider UniProt P62805, for which the NP40-soluble protein abundance is 0.903 ± 0.073 (concentration: 1mM); 0.951 ± 0.018 (concentration: 2mM); 0.964 ± 0.046 (concentration: 4mM); 1.12 ± 0.18 (concentration: 6mM); 1.25 ± 0.16 (concentration: 8mM); 1.52 ± 0.25 (concentration: 10mM).

Turning to RPL7 (UniProt P18124), the NP40-soluble protein abundance stood at 0.966 ± 0.094 (concentration: 1mM); 0.953 ± 0.039 (concentration: 2mM); 0.962 ± 0.07 (concentration: 4mM); 0.895 ± 0.056 (concentration: 6mM); 0.902 ± 0.097 (concentration: 8mM); 0.985 ± 0.024 (concentration: 10mM).

Regarding FDFT1 (UniProt P37268), the NP40-soluble protein abundance runs as follows: (concentration: 1mM) 0.993 ± 0.038; (concentration: 2mM) 0.952 ± 0.027; (concentration: 4mM) 0.991 ± 0.024; (concentration: 6mM) 1.03 ± 0.1; (concentration: 8mM) 1.05 ± 0.057; (concentration: 10mM) 1.01 ± 0.078.

For the target UniProt P15170-2|P15170-3|H3BSV8, the NP40-soluble protein abundance (concentration: 1mM) amounted to 0.993 ± 0.025; the NP40-soluble protein abundance (concentration: 2mM) came to 0.955 ± 0.035; the NP40-soluble protein abundance (concentration: 4mM) amounted to 0.96 ± 0.01; the NP40-soluble protein abundance (concentration: 6mM) was 0.995 ± 0.012; the NP40-soluble protein abundance (concentration: 8mM) amounted to 0.964 ± 0.014; the NP40-soluble protein abundance (concentration: 10mM) was 0.968 ± 0.043.

On to NCKAP1L (UniProt P55160), for which the NP40-soluble protein abundance was 0.975 ± 0.021 (concentration: 1mM); 0.905 ± 0.085 (concentration: 2mM); 0.955 ± 0.027 (concentration: 4mM); 0.955 ± 0.072 (concentration: 6mM); 0.975 ± 0.046 (concentration: 8mM); 0.914 ± 0.037 (concentration: 10mM).

As for MYL6B (UniProt P14649), the NP40-soluble protein abundance amounted to 1.02 ± 0.042 (concentration: 1mM); 1.1 ± 0.053 (concentration: 2mM); 1.01 ± 0.034 (concentration: 4mM); 0.987 ± 0.051 (concentration: 6mM); 0.925 ± 0.041 (concentration: 8mM); 0.962 ± 0.019 (concentration: 10mM).

For the target UniProt P56282|P56282-3|P56282-2, the NP40-soluble protein abundance reads like this: (concentration: 1mM) 0.973 ± 0.03; (concentration: 2mM) 0.933 ± 0.065; (concentration: 4mM) 0.968 ± 0.026; (concentration: 6mM) 0.952 ± 0.036; (concentration: 8mM) 0.942 ± 0.041; (concentration: 10mM) 0.951 ± 0.045.

Regarding FBL (UniProt P22087), the NP40-soluble protein abundance reads like this: (concentration: 1mM) 1.02 ± 0.046; (concentration: 2mM) 1.027 ± 0.003; (concentration: 4mM) 1.1 ± 0.051; (concentration: 6mM) 1.22 ± 0.092; (concentration: 8mM) 1.37 ± 0.12; (concentration: 10mM) 1.48 ± 0.25.

Regarding UniProt P49005|F8W8R3, the NP40-soluble protein abundance runs as follows: (concentration: 1mM) 0.977 ± 0.021; (concentration: 2mM) 0.947 ± 0.059; (concentration: 4mM) 0.973 ± 0.027; (concentration: 6mM) 0.929 ± 0.011; (concentration: 8mM) 0.9339 ± 0.0057; (concentration: 10mM) 0.925 ± 0.037.

Turning to GCLC (UniProt P48506), the NP40-soluble protein abundance (concentration: 1mM) came to 0.993 ± 0.027; the NP40-soluble protein abundance (concentration: 2mM) amounted to 0.928 ± 0.043; the NP40-soluble protein abundance (concentration: 4mM) was determined as 0.976 ± 0.033; the NP40-soluble protein abundance (concentration: 6mM) worked out at 0.941 ± 0.014; the NP40-soluble protein abundance (concentration: 8mM) amounted to 0.963 ± 0.029; the NP40-soluble protein abundance (concentration: 10mM) came to 0.922 ± 0.02.

UniProt P18859|P18859-2|A8MUH2: the NP40-soluble protein abundance reads like this: (concentration: 1mM) 0.948 ± 0.053; (concentration: 2mM) 0.899 ± 0.032; (concentration: 4mM) 0.867 ± 0.062; (concentration: 6mM) 0.834 ± 0.05; (concentration: 8mM) 0.825 ± 0.063; (concentration: 10mM) 0.857 ± 0.026.

For the target UROS (UniProt P10746), the NP40-soluble protein abundance worked out at 1.04 ± 0.012 (concentration: 1mM); 1.03 ± 0.015 (concentration: 2mM); 1 ± 0.045 (concentration: 4mM); 0.99 ± 0.029 (concentration: 6mM); 0.975 ± 0.051 (concentration: 8mM); 0.982 ± 0.075 (concentration: 10mM).

The values above are taken from the supplement of paper PMC6411743.
